Results as given in PubChem BioAssay.
A number with no mark means an inactive call. For some of these results: Entries with a potency or affinity are not part of this list. Calls of active or inactive are those of the source. Unless noted, how the calls were made is not given here.

Tests used:
[1] = antimalarial activity against Dd2 strain (AID 2302;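 active means growth inhibition above 50% at the single 2 µM test dose, taken to imply half-maximal potency below 2 µM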;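 further: 0% = DMSO untreated growth and 100% = chloroquine plus artemisinin killed control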); conditions: P. falciparum Dd2 in RBCs, LDH growth readout, 72 h; at 2 µM; active compounds read high
[2] = human hepatoma cell viability loss – ATP luminescence, cytotoxicity control for P. falciparum antimalarial project, primary screen (AID 2303;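 active means inhibition above 50%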;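 further: 0% = DMSO wells and 100% = digitonin-killed cells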); conditions: HepG2 viability, 24-48 h, at 10 µM, active compounds read high
[3] = target: L-lactate dehydrogenase (Plasmodium falciparum (isolate CDC / Honduras)) (UniProt Q27743); assay: PfLDH activity inhibition – cell lysate, 3D7 strain, counter-screen for P. falciparum growth inhibition project (AID 2304);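 further: 0% = vehicle and 100% = reference inhibitor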; conditions: P. falciparum 3D7 crude extract, LDH APAD/NBT absorbance; at 2 µM; active compounds read high
[4] = inhibition of 3D7 malaria parasite growth – strain 3D7 (AID 2306);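 further: 0% = DMSO wells and 100% = chloroquine plus artemisinin control wells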; conditions: P. falciparum 3D7 erythrocytic growth, LDH absorbance, 72 h; at 2 µM; active compounds read high
[5] = target: Calcium-dependent protein kinase 1 (Plasmodium falciparum (isolate 3D7)) (UniProt P62344); assay: PfCDPK1 kinase inhibitors, biochemical, TCAMS library (AID 1159585; cut-off not given, nearly all actives have IC50 up to about 0.98 µM;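 further: inhibitors leave more ATP so luminescence rises with inhibition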); conditions: recombinant PfCDPK1, Kinase-Glo ATP depletion luminescence
[6] = target: Plasmodium falciparum protein kinase 6 (PK6, PF3D7_1337100) (UniProt Q8IDW1); assay: PfPK6 kinase inhibitors, biochemical, TCAMS library (AID 1159586); conditions: recombinant PfPK6, Kinase-Glo ATP depletion luminescence
[7] = target: Protein kinase 7 (PK7), Plasmodium falciparum 3D7 (PF3D7_0213400) (UniProt Q7YTF7); assay: inhibition of Plasmodium PK7 catalytic activity – biochemical, TCAMS antimalarial set, Kinase-Glo luminescence (AID 1159587); conditions: recombinant PfPK7, Kinase-Glo ATP depletion luminescence
[8] = target: Calcium-dependent protein kinase 4 (Plasmodium falciparum (isolate 3D7)) (UniProt Q8IBS5); assay: PfCDPK4 kinase inhibitors, biochemical, TCAMS library (AID 1159588; cut-off not given, nearly all actives have IC50 up to about 0.91 µM); conditions: recombinant PfCDPK4, Kinase-Glo ATP depletion luminescence
Chain of Calcium-dependent protein kinase 4 (Plasmodium falciparum (isolate 3D7)) (Q8IBS5 whole entry, looked up): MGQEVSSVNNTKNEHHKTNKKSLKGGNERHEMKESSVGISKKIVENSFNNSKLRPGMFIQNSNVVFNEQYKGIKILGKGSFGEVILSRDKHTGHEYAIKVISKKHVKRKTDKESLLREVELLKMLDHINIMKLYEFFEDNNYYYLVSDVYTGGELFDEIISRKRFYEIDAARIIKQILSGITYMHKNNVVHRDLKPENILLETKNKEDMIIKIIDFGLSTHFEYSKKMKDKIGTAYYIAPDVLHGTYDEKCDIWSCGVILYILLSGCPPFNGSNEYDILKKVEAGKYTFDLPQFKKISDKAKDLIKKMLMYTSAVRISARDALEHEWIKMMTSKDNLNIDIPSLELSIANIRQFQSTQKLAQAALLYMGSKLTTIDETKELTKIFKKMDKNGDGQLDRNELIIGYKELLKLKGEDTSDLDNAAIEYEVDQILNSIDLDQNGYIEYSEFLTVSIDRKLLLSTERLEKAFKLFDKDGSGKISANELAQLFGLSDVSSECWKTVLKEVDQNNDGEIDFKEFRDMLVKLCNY

Chain of Protein kinase 7 (PK7), Plasmodium falciparum 3D7 (PF3D7_0213400) (Q7YTF7 1-343): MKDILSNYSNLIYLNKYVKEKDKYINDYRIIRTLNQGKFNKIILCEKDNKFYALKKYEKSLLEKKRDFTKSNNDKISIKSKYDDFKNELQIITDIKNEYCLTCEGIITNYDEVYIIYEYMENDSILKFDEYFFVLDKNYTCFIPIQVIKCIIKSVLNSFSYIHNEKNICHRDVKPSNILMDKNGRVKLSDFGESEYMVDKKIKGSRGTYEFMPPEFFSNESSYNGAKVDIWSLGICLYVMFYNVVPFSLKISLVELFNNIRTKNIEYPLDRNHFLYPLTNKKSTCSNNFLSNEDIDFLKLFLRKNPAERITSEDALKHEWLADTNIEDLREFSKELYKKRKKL
Chain of Calcium-dependent protein kinase 1 (Plasmodium falciparum (isolate 3D7)) (P62344 whole entry, looked up): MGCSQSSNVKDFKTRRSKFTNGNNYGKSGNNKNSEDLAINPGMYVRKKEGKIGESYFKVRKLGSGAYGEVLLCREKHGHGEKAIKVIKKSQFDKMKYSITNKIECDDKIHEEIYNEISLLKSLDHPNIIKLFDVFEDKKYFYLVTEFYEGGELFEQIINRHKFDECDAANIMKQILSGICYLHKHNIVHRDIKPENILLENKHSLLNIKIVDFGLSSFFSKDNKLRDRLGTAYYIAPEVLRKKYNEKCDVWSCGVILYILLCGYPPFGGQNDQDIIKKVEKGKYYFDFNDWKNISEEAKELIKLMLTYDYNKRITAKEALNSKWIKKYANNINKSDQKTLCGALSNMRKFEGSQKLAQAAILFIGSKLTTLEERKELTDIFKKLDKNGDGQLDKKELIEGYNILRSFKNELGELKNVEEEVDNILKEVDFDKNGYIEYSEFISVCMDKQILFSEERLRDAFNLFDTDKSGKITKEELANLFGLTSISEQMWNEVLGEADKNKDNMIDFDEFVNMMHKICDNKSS
Chain of Plasmodium falciparum protein kinase 6 (PK6, PF3D7_1337100) (Q8IDW1 1-305): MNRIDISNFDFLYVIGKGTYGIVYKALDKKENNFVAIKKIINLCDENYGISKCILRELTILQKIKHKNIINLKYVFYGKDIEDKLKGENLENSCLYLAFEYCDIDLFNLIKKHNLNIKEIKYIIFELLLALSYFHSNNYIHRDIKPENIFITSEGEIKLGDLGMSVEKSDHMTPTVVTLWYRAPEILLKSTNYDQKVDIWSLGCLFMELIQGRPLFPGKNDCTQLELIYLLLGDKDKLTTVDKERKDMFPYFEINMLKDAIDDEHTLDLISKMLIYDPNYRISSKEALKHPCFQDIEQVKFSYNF
Chain of L-lactate dehydrogenase (Plasmodium falciparum (isolate CDC / Honduras)) (Q27743 whole entry, looked up): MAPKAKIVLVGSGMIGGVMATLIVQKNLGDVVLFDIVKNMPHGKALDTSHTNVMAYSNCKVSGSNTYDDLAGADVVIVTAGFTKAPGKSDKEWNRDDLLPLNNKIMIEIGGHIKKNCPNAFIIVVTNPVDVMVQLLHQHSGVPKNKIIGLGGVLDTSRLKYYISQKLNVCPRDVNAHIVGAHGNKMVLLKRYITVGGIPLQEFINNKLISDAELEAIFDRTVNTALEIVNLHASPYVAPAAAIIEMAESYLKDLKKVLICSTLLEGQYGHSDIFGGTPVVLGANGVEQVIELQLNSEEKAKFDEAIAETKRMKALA

Compound | growth inhibition [1] | inhibition [2] | inhibition [3] [%] | growth inhibition [4] | outcome [5] | outcome [6] | outcome [7] | outcome [8]
CC(CN(C)C)C(=O)Nc1ccc(-c2ccc(-c3nc4ccc(F)cc4[nH]3)cc2)cc1 (stereo not given) | 95% (active) | 14% | -2 | 101% (active) | inactive | inactive | inactive | inactive
CCOc1ccc(-c2nonc2NC(=O)c2ccco2)cc1OCC | 77% (active) | 3% | -1 | 97% (active) | inactive | inactive | inactive | inactive
CN(C)CCOc1ccc(NC(=O)Nc2ccnc3c(Br)cccc23)cc1Cl | 25% | 10% | 0 | 97% (active) | inactive | inactive | inactive | inactive
Cc1cccc2[nH]c(-c3ccc(-c4ccc(CN5CCC(C(N)=O)CC5)cc4)s3)nc12 | 51% (active) | 4% | 8 | 97% (active) | inactive | inactive | inactive | inactive
NCCNc1ccc([N+](=O)[O-])cc1C(=O)Nc1cccc(Cl)c1 | 7% | 23% | 4 | 85% (active) | inactive | inactive | inactive | inactive
O=C1CSc2ccc(CNC3CCN(CCc4c(Cl)cnc5ccc(Cl)cc45)CC3)nc2N1 | 92% (active) | 25% | 2 | 101% (active) | inactive | inactive | inactive | inactive
CC(=O)Nc1nc(C(=O)Nc2ccc(-c3ccc(-c4nc5ccc(F)cc5[nH]4)cc3)cc2)cs1 | 33% | 17% | -5 | 100% (active) | inactive | inactive | inactive | inactive
CC(C)(C)c1ccc2nc(-c3ccc(/C=C/C(=O)NC4CCN(Cc5ccccc5)CC4)cc3)[nH]c2c1 | 96% (active) | 45% | -2 | 101% (active) | inactive | inactive | inactive | inactive
Cc1nnc2c(NC(=O)NC3CCCC3)cc3cc(-c4ccc(CN5CCCCC5)cc4)ccc3n12 | 93% (active) | 100% (active) | -3 | 99% (active) | inactive | inactive | inactive | inactive
COCCOc1ccc(Nc2nccc(-c3c(-c4cccc(NC(=O)c5c(F)cccc5F)c4)nn4ccccc34)n2)cc1F | 60% (active) | 62% (active) | 1 | 90% (active) | inactive | inactive | inactive | inactive
COc1ccc(NC(=O)[C@H](Cc2ccccc2)Nc2cc(C)nc(NCCc3ccc(F)cc3)n2)cc1 | 82% (active) | 17% | -3 | 101% (active) | inactive | inactive | inactive | inactive
COc1ccc2nc(C)cc(Nc3ccc(Cl)cc3)c2c1 | 3% | 10% | -2 | 89% (active) | inactive | inactive | inactive | inactive
N#Cc1ccc(NC(=Nc2ccccc2Br)N(C2CCCCC2)C2CCCCC2)c(O)c1 | 96% (active) | 4% | 4 | 99% (active) | inactive | inactive | inactive | inactive
COc1ccc2c(Nc3ccc(N4CCN(C)CC4)cc3)cc(C)nc2c1 | 9% | 23% | -2 | 101% (active) | inactive | inactive | inactive | inactive
Cc1nc(-c2cccc3c(NC(=O)N4CCc5cc6nccc(N7CCN(C)CC7)c6cc54)cccc23)no1 | 97% (active) | 45% | 2 | 100% (active) | inactive | inactive | inactive | inactive
CCCCCCC(C)c1cc(O)c2c(c1)OC(=O)CC2(CC)c1ccccn1 (stereo not given) | -2% | 15% | -2 | 100% (active) | inactive | inactive | inactive | inactive
CC1(C)N=C(N)N=C(N)N1OCCCOc1cc(Cl)c(Cl)cc1Cl | 95% (active) | 60% (active) | -1 | 95% (active) | inactive | inactive | inactive | inactive
Cc1[nH]c2c(C)cccc2c1C1CCN(CCC2CCN(C(=O)/C=C/c3ccc(Cl)c(Cl)c3)CC2)CC1 | 79% (active) | 67% (active) | -1 | 100% (active) | inactive | inactive | inactive | inactive
O=C1NC(=O)C(c2ccc(Cl)cc2)=C1Nc1cccc(S(=O)(=O)C(F)(F)F)c1 | 51% (active) | 1% | -2 | 99% (active) | inactive | inactive | inactive | inactive
N#Cc1ccc2c(c1)CCN(CCC1CCC(NC(=O)/C=C/c3c[nH]c4c(Br)cccc34)CC1)CC2 (stereo not given) | 65% (active) | 32% | 0 | 101% (active) | inactive | inactive | inactive | inactive
